Laboratory results reported in PubChem BioAssay AID1159580 (chemical genetic matrix, 2015).
“And” between values parts separate entries of the source, which are not always exact repeats. Equal values may be shown once. In all, about 5,500 compounds went through this assay and about 2,000 (36%) were called active. About 18% were inconclusive and are not listed. No stated cut-off is given here; in the data, active means normalized growth mostly below about 0.91 (no sharp cut-off); inconclusive means no clear call, values can overlap the other calls; inactive means mostly above about 0.92. The list shows a part of the results.

Test: chemical genetic growth profiling, strain panel (AID 1159580);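 further: tested at 20 µM; growth read once vehicle control cultures reached saturation at 30 °C; 1 = growth at the plate median or of vehicle wells; lower values mean less growth of the strain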
Conditions: S. cerevisiae deletion strains, growth OD

Measured: normalized growth

CCCCCCOc1ccccc1C(N)=O
inactive: locus YAL021C, strain ccr4, hits give low values 1.04 | locus YAL030W, strain snc1, hits give low values 0.939 | locus YBR231C, strain swc5, hits give low values 0.922 | locus YBR279W, strain paf1, hits give low values 0.934 | locus YCR088W, strain abp1, hits give low values 0.94 | locus YDL005C, strain med2, hits give low values 0.964 | locus YDL040C, strain nat1, hits give low values 0.948 | locus YDR001C, strain nth1, hits give low values 0.949 | locus YDR069C, strain doa4, hits give low values 0.989 | locus YDR195W, strain ref2 1.05 | locus YDR334W, strain swr1, hits give low values 0.959 | locus YDR335W, strain msn5, hits give low values 0.956 | locus YEL037C, strain rad23, hits give low values 0.943 | locus YEL061C, strain CIN8 (second series), hits give low values 0.935 | locus YER016W, strain bim1, hits give low values 0.928 | locus YER111C, strain swi4, hits give low values 0.941 | locus YFR010W, strain ubp6, hits give low values 0.985 | locus YGL167C, strain pmr1, hits give low values 0.92 | locus YGL173C, strain kem1, hits give low values 0.939 | locus YGL227W, strain vid30, hits give low values 0.947 | locus YHR013C, strain ard1, hits give low values 0.916 | locus YHR027C, strain rpn1, hits give low values 0.945 | locus YHR079C, strain IRE1, hits give low values 0.924 | locus YJL092W, strain hpr5, hits give low values 0.919 | locus YJL115W, strain asf1, hits give low values 0.96 | locus YJL154C, strain vps35, hits give low values 0.959
active: locus YAL013W, strain DEP1, hits give low values 0.662 | locus YAL026C, strain drs2, hits give low values 0.75 | locus YBL061C, strain skt5, hits give low values 0.893 | locus YBR009C, strain hhf1, hits give low values 0.862 | locus YBR021W, strain FUR4, hits give low values 0.84 | locus YBR023C, strain chs3, hits give low values 0.81 | locus YBR171W, strain sec66, hits give low values 0.857 | locus YBR229C, strain ROT2, hits give low values 0.86 | locus YCL011C, strain gbp2, hits give low values 0.897 | locus YCL016C, strain dcc1, hits give low values 0.874 | locus YCL029C, strain bik1, hits give low values 0.38 | locus YCL069W, strain vba3, hits give low values 0.849 | locus YDL035C, strain GPR1, hits give low values 0.553 | locus YDL074C, strain BRE1, hits give low values 0.443 | locus YDL101C, strain DUN1, hits give low values 0.505 | locus YDL134C, strain PPH21, hits give low values 0.513 | locus YDL185W, strain tfp1, hits give low values 0.636 | locus YDL192W, strain arf1, hits give low values 0.654 | locus YDR101C, strain arx1, hits give low values 0.655 | locus YDR137W, strain rgp1, hits give low values 1.39 [resistant] | locus YDR150W, strain NUM1, hits give low values 0.744 | locus YDR159W, strain sac3, hits give low values 0.784 | locus YDR162C, strain NBP2, hits give low values 0.338 | locus YDR297W, strain sur2, hits give low values 0.914 | locus YDR318W, strain mcm21, hits give low values 0.41 | locus YDR388W, hits give low values 0.71 | locus YDR392W, strain spt3, hits give low values 0.335 | locus YDR502C, strain sam2, hits give low values 0.546 | locus YEL003W, strain gim4, hits give low values 0.867 | locus YEL061C, strain CIN8, hits give low values 0.449 | locus YER015W, strain faa2, hits give low values 0.892 | locus YER110C, hits give low values 0.544 | locus YER155C, strain BEM2 (second series), hits give low values 0.249 | locus YER155C, strain BEM2, hits give low values 0.304 | locus YER167W, strain BCK2, hits give low values 0.367 | locus YGL078C, strain dbp3, hits give low values 0.864 | locus YGL086W, strain mad1, hits give low values 0.439 | locus YGL240W, strain doc1, hits give low values 0.789 | locus YGL248W, strain PDE1, hits give low values 0.612 | locus YGL253W, strain hxk2, hits give low values 0.824 | locus YGR135W, strain pre9, hits give low values 0.533 | locus YGR229C, strain SMI1, hits give low values 0.144 | locus YGR252W, strain gcn5, hits give low values 0.446 | locus YHR030C, strain SLT2, hits give low values 0.0615 and 0.831 | locus YHR079C, strain IRE1 (second series), hits give low values 0.646 | locus YHR094C, strain hxt1, hits give low values 0.765 | locus YHR129C, strain ARP1, hits give low values 0.474 | locus YHR142W, strain chs7, hits give low values 0.692 | locus YHR200W, strain rpn10, hits give low values 0.804 | locus YIL066C, strain RNR3, hits give low values 0.188 | locus YIL073C, strain SPO22, hits give low values 0.535 | locus YIL125W, strain kgd1, hits give low values 0.796 | locus YIR030C, strain dcg1, hits give low values 0.615 | locus YJL095W, strain BCK1 (second series), hits give low values 0.704 | locus YJL095W, strain BCK1, hits give low values 0.0726 and 0.863 | locus YJL129C, strain trk1, hits give low values 0.755 | locus YJL134W, strain LCB3, hits give low values 0.868 | locus YJL164C, strain tpk1, hits give low values 0.863 | locus YJL166W, strain qcr8, hits give low values 0.822 | locus YJL168C, strain set2, hits give low values 0.826 | locus YJL187C, strain SWE1 (second series), hits give low values 0.612 | locus YJL187C, strain SWE1, hits give low values 0.917
